# Results reported in the antibiotic and cytotoxicity screens of Wong et al. (2023).
# Hit rate of the full screen: of about 39,000 compounds, about 3,300 (8.5%) were called active. Shown is part of a subset that was picked to be rich in actives.
# Tested on: HepG2
# Experiment: cytotoxicity call (relative viability < 0.9)
# Conditions: 10 µM
row,SMILES,cytotoxicity call
1,C[C@@H]1CCCCO[C@@H](CN(C)C(=O)Nc2cccc3ccccc23)[C@H](C)CN([C@@H](C)CO)C(=O)c2cc(NS(=O)(=O)c3ccccc3)ccc2O1,inactive
2,C[C@@H]1CCCCO[C@H](CN(C)Cc2ccc(C(F)(F)F)cc2)[C@@H](C)CN([C@H](C)CO)C(=O)c2cc(NC(=O)Nc3ccc4c(c3)OCO4)ccc2O1,active
3,CCN(CC)CCOCCOC(=O)C(CC)(CC)c1ccccc1.O=C(O)CC(O)(CC(=O)O)C(=O)O,inactive
4,CCCCN(CCCC)CC(O)c1cc(Cl)cc2c1-c1ccc(Cl)cc1C2=Cc1ccc(Cl)cc1 (stereo unspecified),active
5,Cc1ccc(S(=O)(=O)N(C)C[C@@H]2OCCCC[C@@H](C)Oc3ccc(NC(=O)Cc4ccccc4)cc3C(=O)N([C@H](C)CO)C[C@@H]2C)cc1,inactive
6,C[C@H]1CN([C@@H](C)CO)C(=O)c2cccc(NC(=O)C3CC3)c2O[C@H]1CN(C)C(=O)NC1CCCCC1,inactive
7,C[C@@H]1CN([C@H](C)CO)C(=O)c2c(c3ccccc3n2C)-c2ccccc2CO[C@H]1CN(C)Cc1ccccc1C(F)(F)F,active
8,COc1ccc([Si](C)(C)[C@@H]2[C@@H](CC(=O)N(CCO)Cc3ccccc3)O[C@]3(C(=O)N(C)c4c(Br)cc(C)cc43)[C@H]2C)cc1,inactive
9,C[C@@H]1CN([C@@H](C)CO)C(=O)c2cccc(NC(=O)Nc3ccc(C(F)(F)F)cc3)c2O[C@H]1CN(C)Cc1ccc(C(=O)Nc2ccccc2N)cc1,active
10,CCC(=O)Nc1ccc(Cl)cc1,inactive
11,C[C@H](CO)N1C[C@H](C)[C@H](CN(C)C(=O)CCCN(C)C)OCc2cn(nn2)CCCC1=O,inactive
12,C[C@H]1CCCCO[C@H](CN(C)C(=O)NC2CCCCC2)[C@@H](C)CN([C@@H](C)CO)C(=O)c2cc(NS(=O)(=O)c3ccc(Cl)cc3)ccc2O1,inactive
13,COCC(=O)Nc1ccccc1C(=O)O,inactive
14,C[C@H](CO)N1C[C@H](C)[C@H](CN(C)C(=O)Nc2cccc3ccccc23)Oc2ncc(C#Cc3cccc(F)c3)cc2C1=O,inactive
15,CCOc1cc(OCC)cc(C(=O)N[C@@H](Cc2ccc(-n3cc(CCC(=O)NO)nn3)cc2)C(=O)OC)c1,inactive
16,C[C@H]1CN([C@@H](C)CO)C(=O)c2cc(NC(=O)c3ccncc3)ccc2O[C@H]1CN(C)Cc1ccc(C(=O)O)cc1,inactive
17,O=C(C[C@@H]1C[C@H]2c3cc(NC(=O)C4CCOCC4)ccc3O[C@H]2[C@@H](CO)O1)NCc1ccc2c(c1)OCO2,inactive
18,Cc1noc(C)c1NC(=O)N(C)C[C@@H]1Oc2c(NC(=O)NC(C)C)cccc2C(=O)N([C@H](C)CO)C[C@@H]1C,inactive
19,C[C@@H]1CCCCO[C@@H](CN(C)C(=O)Nc2ccc(C(F)(F)F)cc2)[C@H](C)CN([C@H](C)CO)C(=O)c2cc(NS(=O)(=O)c3ccc(F)cc3)ccc2O1,inactive
20,C[C@H](CO)N1C[C@H](C)[C@@H](CN(C)Cc2ccc(Cl)c(Cl)c2)OCCCC[C@H](C)Oc2ccc(NC(=O)Nc3ccccc3)cc2C1=O,active

row,SMILES,cytotoxicity call
1,Cc1noc(C)c1S(=O)(=O)Nc1ccc2c(c1)CC(=O)N([C@H](C)CO)C[C@H](C)[C@H](CN(C)Cc1ccc(Oc3ccccc3)cc1)O2,inactive
2,CC(=O)N[C@@H](Cc1ccccc1)C(=O)NN,inactive
3,COc1ccc(S(=O)(=O)N[C@@H]2C=C[C@H](CC(=O)N3CCN(c4ccccc4)CC3)O[C@@H]2CO)cc1,inactive
4,COc1ccc(NC(=O)N(C)C[C@H]2Oc3ccc(NC(=O)Cn4cnnn4)cc3CC(=O)N([C@@H](C)CO)C[C@@H]2C)cc1,inactive
5,Cc1ccc(S[C@]2(C(=O)NC3CC3)CC(=O)N(Cc3ccccc3C(F)(F)F)[C@@H]2c2ccc(CO)cc2)cc1,inactive
6,CO[C@H]1O[C@H](CO)[C@@H](OC(=O)Nc2ccccc2)[C@@H]2OC(=O)[C@H](Cc3cccc(Br)c3)C/C=C/C[C@@H](Cc3cccc(Br)c3)C(=O)O[C@@H]12,inactive
7,COCCOC(=O)N1C(=O)[C@@]2(c3cc(C#CC4=CCCCC4)ccc31)[C@H](C(=O)NC[C@H](O)c1ccccc1)[C@H]1C(=O)O[C@H](c3ccccc3)[C@H](c3ccccc3)N1[C@@H]2c1ccc(O)cc1,inactive
8,C[C@@H]1CN([C@H](C)CO)C(=O)Cc2cc(NC(=O)Nc3ccc(C(F)(F)F)cc3)ccc2O[C@H]1CN(C)Cc1ccc(-c2ccccc2)cc1,active
9,O=C1OC2(c3ccccc31)c1cc(I)c(O)c(I)c1Oc1c2cc(I)c(O)c1I,active
10,C[C@H]1CN([C@@H](C)CO)C(=O)c2cc(NC(=O)CCCCCC(=O)Nc3ccccc3N)ccc2O[C@H]1CN(C)Cc1ccc(Oc2ccccc2)cc1,inactive
11,C[C@@H]1CN([C@H](C)CO)C(=O)c2cc(NC(=O)NC3CCCCC3)ccc2O[C@@H](C)CCCCO[C@H]1CN(C)Cc1ccccc1,inactive
12,CCN(CC)CCOc1ccc(C(=C(Cl)c2ccccc2)c2ccccc2)cc1.O=C(O)CC(O)(CC(=O)O)C(=O)O,active
13,Cc1noc(C)c1NC(=O)Nc1ccc2c(c1)CC(=O)N([C@H](C)CO)C[C@@H](C)[C@H](CN(C)Cc1ccc(-c3ccccc3)cc1)O2,inactive
14,COc1cc(CO)cc(I)c1O[C@H]1C=C(C(=O)NCCO)C[C@@H](NC[C@@H]2CCCO2)[C@@H]1O,inactive
15,C[C@H](CO)N1C[C@H](C)[C@H](CN(C)C(=O)Nc2ccccc2)Oc2ncc(-c3cccc(C(F)(F)F)c3)cc2C1=O,inactive
16,COc1ccc(CN(C)C[C@H]2OCCCC[C@H](C)Oc3ccc(NC(=O)Nc4ccc(OC)cc4)cc3C(=O)N([C@H](C)CO)C[C@H]2C)cc1,active
17,C[C@@H]1CN([C@@H](C)CO)C(=O)c2cc(NC(=O)NC3CCCCC3)ccc2O[C@@H](C)CCCCO[C@@H]1CN(C)S(=O)(=O)c1cccs1,inactive
18,Cn1c(=O)c2c(nc(N3CCCCC3)n2CCN)n(C)c1=O,inactive
19,Cc1ccc(-c2cnc3c(c2)C(=O)N([C@H](C)CO)C[C@H](C)[C@@H](CN(C)C(=O)Cc2ccncc2)O3)cc1,inactive
20,Nc1ccn(C2OC(CO)C(O)C2O)c(=O)n1 (stereo unspecified),inactive

row,SMILES,cytotoxicity call
1,Nc1ncnc2c1ncn2CCO,inactive
2,C[C@H](CO)N1C[C@H](C)[C@H](CN(C)CC2CCCCC2)Oc2ccc(NC(=O)Nc3ccc(F)cc3)cc2C1=O,inactive
3,CC(C)NC(=O)N(C)C[C@H]1OCCCC[C@H](C)Oc2ccc(NS(C)(=O)=O)cc2C(=O)N([C@H](C)CO)C[C@@H]1C,inactive
4,C[C@@H]1CN([C@H](C)CO)C(=O)c2cccc(NC(=O)c3nc4ccccc4s3)c2O[C@@H]1CN(C)Cc1ccc(C(=O)Nc2ccccc2N)cc1,inactive
5,C[C@@H]1CN([C@@H](C)CO)S(=O)(=O)c2ccc(C3=CCCC3)cc2O[C@H]1CN(C)S(=O)(=O)c1ccc(F)cc1,inactive
6,Clc1ccc(-c2cnc3ccc(-c4ccccc4)cn23)cc1,inactive
7,Cc1ccc(S(=O)(=O)N(C)C[C@@H]2OCCCC[C@@H](C)Oc3ccc(NC(=O)Nc4ccccc4)cc3C(=O)N([C@H](C)CO)C[C@H]2C)cc1,inactive
8,COc1ccc(CN(C)C[C@@H]2Oc3ccc(NC(=O)Nc4cccc5ccccc45)cc3CC(=O)N([C@H](C)CO)C[C@@H]2C)cc1,inactive
9,C[C@H]1CCCCO[C@H](CN(C)S(=O)(=O)c2cn(C)cn2)[C@@H](C)CN([C@@H](C)CO)C(=O)c2cc(NS(=O)(=O)c3cccs3)ccc2O1,inactive
10,COc1cc2nc(N3CCN(C(=O)C4COc5ccccc5O4)CC3)nc(N)c2cc1OC.CS(=O)(=O)O (stereo unspecified),inactive
11,CC(C)CC#Cc1ccc2c(c1)O[C@@H](CN(C)C(=O)C1CCOCC1)[C@H](C)CN([C@H](C)CO)S2(=O)=O,inactive
12,Cn1nc(CNc2ncccn2)c2c1CNCC2,inactive
13,CO[C@H](CN(C)S(=O)(=O)c1cn(C)cn1)[C@@H](C)CN(C(=O)Nc1ccc(C(F)(F)F)cc1)[C@H](C)CO,inactive
14,C[C@H](CO)N1C[C@H](C)[C@H](CN(C)C(=O)Nc2ccc3c(c2)OCO3)Oc2ccc(NC(=O)c3ccncc3)cc2CC1=O,inactive
15,CN(C)c1ccc(NC(=O)CN)cc1,active
16,O=C(O)CCCCCCCCCCCC[C@@H]1C=CCC1,inactive
17,C[C@@H]1CCCCO[C@@H](CN(C)C(=O)Nc2ccc3c(c2)OCO3)[C@H](C)CN([C@H](C)CO)C(=O)c2cc(NC(=O)NC3CCCCC3)ccc2O1,inactive
18,C[C@H](CO)N1C[C@H](C)[C@@H](CN(C)CC2CCCCC2)Oc2ccc(NS(=O)(=O)c3cn(C)cn3)cc2C1=O,inactive
19,C[C@H]1CN([C@@H](C)CO)C(=O)c2cccc(NS(=O)(=O)c3ccc(F)cc3)c2O[C@H]1CN(C)S(=O)(=O)c1ccccc1,inactive
